Screening data (PubChem)
SRC1 inh: SRC1 coactivator transcriptional activity inhibitors, primary screen, cell-based, luminescence; Nuclear receptor coactivator 1 (Homo sapiens), Q15788; HEK293 GAL4-SRC1 luciferase reporter; inhibition, % at 3.6 µM; 0.12% of 360,000 active;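 active means inhibition above the campaign mean plus 3 SD, with each screening campaign given its own cutoff, cut at about 60% in these data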
Target sequence (Q15788 whole entry, looked up, the tested form may be a part): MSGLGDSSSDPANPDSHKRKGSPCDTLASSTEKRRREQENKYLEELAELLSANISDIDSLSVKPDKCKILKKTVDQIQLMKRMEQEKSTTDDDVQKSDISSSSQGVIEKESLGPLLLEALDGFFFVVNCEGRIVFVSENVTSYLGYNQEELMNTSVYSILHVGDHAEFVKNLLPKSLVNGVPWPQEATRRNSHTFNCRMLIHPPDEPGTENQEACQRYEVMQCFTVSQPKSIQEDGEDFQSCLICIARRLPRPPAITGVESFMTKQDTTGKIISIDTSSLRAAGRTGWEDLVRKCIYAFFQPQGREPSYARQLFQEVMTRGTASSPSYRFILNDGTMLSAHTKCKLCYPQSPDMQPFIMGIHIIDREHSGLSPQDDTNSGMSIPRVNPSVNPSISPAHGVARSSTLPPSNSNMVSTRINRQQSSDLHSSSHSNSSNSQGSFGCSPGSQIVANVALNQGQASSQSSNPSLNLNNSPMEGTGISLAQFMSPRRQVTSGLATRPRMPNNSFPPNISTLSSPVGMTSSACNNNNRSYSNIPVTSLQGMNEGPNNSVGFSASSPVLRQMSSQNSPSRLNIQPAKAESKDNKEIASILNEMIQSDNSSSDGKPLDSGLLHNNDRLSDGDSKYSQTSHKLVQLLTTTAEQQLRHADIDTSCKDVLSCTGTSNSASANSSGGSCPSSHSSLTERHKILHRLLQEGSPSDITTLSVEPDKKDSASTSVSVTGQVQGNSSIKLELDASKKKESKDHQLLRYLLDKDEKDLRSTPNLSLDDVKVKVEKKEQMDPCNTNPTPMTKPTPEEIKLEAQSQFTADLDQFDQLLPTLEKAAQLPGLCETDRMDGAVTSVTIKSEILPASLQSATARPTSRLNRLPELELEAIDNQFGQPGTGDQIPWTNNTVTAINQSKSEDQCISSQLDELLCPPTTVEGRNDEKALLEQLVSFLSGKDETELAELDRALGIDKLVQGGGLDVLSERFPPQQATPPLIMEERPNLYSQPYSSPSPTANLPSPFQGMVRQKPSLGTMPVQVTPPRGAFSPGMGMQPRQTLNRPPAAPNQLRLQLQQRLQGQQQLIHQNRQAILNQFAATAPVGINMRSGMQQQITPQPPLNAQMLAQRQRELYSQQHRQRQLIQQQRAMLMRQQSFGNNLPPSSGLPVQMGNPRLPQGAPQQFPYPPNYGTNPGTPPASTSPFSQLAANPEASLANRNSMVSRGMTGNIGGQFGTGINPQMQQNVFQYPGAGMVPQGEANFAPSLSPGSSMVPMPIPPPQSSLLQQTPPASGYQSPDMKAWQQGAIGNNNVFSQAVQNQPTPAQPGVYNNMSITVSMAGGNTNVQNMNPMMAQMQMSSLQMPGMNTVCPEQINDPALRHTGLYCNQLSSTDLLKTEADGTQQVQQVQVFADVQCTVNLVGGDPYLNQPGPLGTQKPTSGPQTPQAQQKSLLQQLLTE
NCOA3 inh: SRC3 coactivator transcriptional activity inhibitors, primary screen, cell-based, luminescence. HEK293 GAL4-SRC3 luciferase reporter. inhibition, % at 3.6 µM. 0.17% of 360,000 active;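 active means inhibition above a per-campaign cutoff, the mean of all compounds plus 3 SD, cut at about 60% in these data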;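 further: higher means less SRC3-driven luciferase light from the GAL4 reporter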
SRC2 inh: inhibition of GAL4-SRC2 driven luciferase reporter, primary screen, SRC2 inhibitor project, cell-based, luminescence | Nuclear receptor coactivator 2 (Homo sapiens), Q15596 | HEK293 GAL4-SRC2 luciferase reporter | inhibition, % at 9 µM | 0.17% of 370,000 active;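 active means inhibition above the mean inhibition of all tested compounds plus 3 SD, set per campaign, cut at about 52% in these data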
LRH-1 inv ag: LRH-1 (NR5A2) inverse agonists, primary screen, cell-based, luminescence, HEK293T, StAR-luciferase reporter; LRH-1 transfected, 24 h; inhibition, % at 3.6 µM; Nuclear receptor subfamily 5 group A member 2 (Homo sapiens), O00482; 0.13% of 360,000 active;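 active means inhibition above the mean inhibition of all tested compounds plus 3 SD, cut at about 73% in these data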
NR2F2 inh: NR2F2 transcriptional activity inhibitors, primary screen, cell-based, luciferase reporter, HEK293T, luminescence; COUP transcription factor 2 (Homo sapiens), P24468; HEK293T NGFI-A luciferase reporter; inhibition, % at 8.6 µM; 0.7% of 370,000 active; AID 686940, 2013;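 active means inhibition above a per-plate cutoff, mean inhibition of test wells between control levels plus 3 SD, cut at about 38% in these data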;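 further: cells cotransfected with COUP-TFII expression vector driving the NGFI-A reporter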
Gli-Sufu antag: Gli-Sufu pathway antagonists, primary screen, luciferase luminescence, Sufu-KO-LIGHT cells, uHTS | Sufu-KO-LIGHT fibroblasts, Gli luciferase reporter luminescence | inhibition, % at 5 µM | AID 588413, 2011 | 0.74% of 340,000 active;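 active means inhibition above about 55%, limit read from the data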
Gli antag conf: Gli-SUFU pathway antagonists, confirmation, single concentration, luciferase luminescence, Sufu-KO-LIGHT cells; shares compounds with Gli-Sufu antag; Gli luciferase reporter; inhibition, % at 5 µM; 40% of 2,500 active; AID 602428, 2012;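 active means mean inhibition at 5 µM reaching about 45%, limit read from the data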
SufuKO cytotox: cytotoxicity in Sufu-KO-LIGHT cells, confirmation, cytotoxicity control for Gli-SUFU antagonist project, cell-based, ATP luminescence, single concentration; cytotoxicity, % at 5 µM; shares compounds with Gli-Sufu antag; 32% of 2,500 active;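 active means mean cytotoxicity at 5 µM above about 25%, limit read from the data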;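 further: cells exposed to compound overnight for roughly 16 to 18 hours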
Wnt3a cs: Wnt3a reporter signal inhibition, confirmation, counter-screen for Gli-SUFU antagonist project, Wnt-LIGHT cells, luminescence, single concentration. shares compounds with Gli-Sufu antag. Wnt3a-driven luciferase reporter. inhibition, % at 6.25 µM. 20% of 2,500 active. AID 651995, 2013;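 active means mean inhibition above about 25%, limit read from the data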
Hits are given with their value; . = inactive; / = no result given. Only some compounds are listed: those with a hit (about 1.3% of all), similar ones and a draw of the others.

SMILES	SRC1 inh	NCOA3 inh	SRC2 inh	LRH-1 inv ag	NR2F2 inh	Gli-Sufu antag	Gli antag conf	SufuKO cytotox	Wnt3a cs
COC[C@@H]1CCCN1c1cccc2c1S(=O)(=O)N(C1CC1)CC[C@@H](C)O2	/	/	.	/	.	/	/	/	/
COC(=O)CN1C(=O)COc2ccc(S(=O)(=O)N3CCOCC3)cc21	.	.	.	.	.	.	/	/	/
Cn1c(=O)[nH]c(=O)c2c1ncn2CCN1CCOCC1	.	.	.	.	.	92	.	.	.
COc1ccc2[nH]c(C)c(CCNC(=S)Nc3ccccc3C)c2c1	.	.	.	.	.	69.0	.	.	.
O=C(C1=C[C@H](c2ccccc2)C[C@H](OCCCCO)O1)N1CCN(Cc2ccccc2)CC1	.	.	.	.	.	.	/	/	/
COC(=O)c1ccc(CN2CCCC(C(=O)Nc3cccc(-n4cccn4)c3)C2)cc1 (stereo unspecified)	.	.	.	.	.	.	.	.	.
CC(C)OCCCNC(=O)c1ccc(CS(=O)(=O)c2cccc(C(F)(F)F)c2)o1	.	.	.	.	.	.	.	.	.
CC(=O)Nc1cc(-c2cccc(F)c2)cn2c(-c3ccc(F)cc3)cnc12	.	.	.	.	.	/	/	/	/
CC(OC(=O)C1=NN(c2ccccc2)C(=O)CC1)C(=O)NC1CCCCC1C (stereo unspecified)	.	.	.	.	.	.	/	/	/
Cc1cc(/C=C2\SC(=S)N(Cc3ccco3)C2=O)c(C)n1-c1cccnc1	.	.	.	.	.	.	/	/	/
COc1cc(OC)c2c(=O)c3c(C(=O)O)c(O)ccc3oc2c1	/	/	.	/	.	/	/	/	/
CCC(C)(C)c1ccc(OCCCC[n+]2ccc(C)cc2)c(C(C)(C)CC)c1	/	/	.	/	.	83.7	/	/	/
Clc1ccc(-c2c[n+](Cc3cccc(Cl)c3)c3n2CCC3)cc1	.	.	.	.	.	.	51	29	.
COc1cccc(CNc2nc3cc(-c4cccc(OC)c4)sc3c(=O)n2C)c1	.	.	.	.	.	/	/	/	/
O=C(Nc1ccccc1)c1cc(C2CCCN(C(=O)CCc3ccccc3)C2)on1 (stereo unspecified)	.	.	.	.	.	/	/	/	/
O=C(N[C@@H]1C/C=C\C[C@H](CC(=O)N(CCO)Cc2ccccc2)C(=O)N[C@@H](Cc2c[nH]c3ccccc23)COC1=O)OCC1c2ccccc2-c2ccccc21	.	.	.	.	.	.	56.8	.	.
O=C(O)c1cc2nc(C3CC3)cc(C(F)(F)F)n2n1	.	.	.	.	.	56	.	.	.
COc1ccc(C)cc1-n1nnnc1SCn1nnc2ccccc2c1=O	.	.	.	.	.	57.5	64.3	30.7	31.7
CC1CN(CCOc2cccc(Oc3ccccc3)c2)CC(C)O1 (stereo unspecified)	.	.	.	.	.	.	.	.	.
COc1ccc(CNCC#Cc2ccc(C)cc2)c(OC)c1	/	/	.	/	.	/	/	/	/
Cc1ccc(-c2noc(CCCC(=O)NCC3CCCO3)n2)cc1 (stereo unspecified)	.	.	.	.	.	56	.	.	.
COc1cccc(CNC(=O)CCNC(=O)c2ccco2)c1	.	.	.	.	.	.	/	/	/
